Structures can show the parent of a compound that is named as a salt. ± gives the standard deviation of the averaged measurements.
The compounds below were run on Klebsiella pneumoniae KPC-119 (assay: percent growth inhibition of drug alone vs DMSO control; higher = more growth inhibition). Details: antibiotic (0.125x MIC): none (0.1% DMSO); 7 µM.
`CC[C@H]1OC(=O)[C@H](C)[C@@H](O[C@H]2C[C@@](C)(OC)[C@@H](O)[C@H](C)O2)[C@H](C)[C@@H](O[C@@H]2O[C@H](C)C[C@H](N(C)C)[C@H]2O)[C@](C)(O)C[C@@H](C)CN(C)[C@H](C)[C@@H](O)[C@]1(C)O` [Azithromycin] was tested, and the “percent growth inhibition of drug alone” value was 5.21 ± 1.8%.
For `CC(=O)OC[C@H]1O[C@@H]([S-])[C@H](OC(C)=O)[C@@H](OC(C)=O)[C@@H]1OC(C)=O.CCP(CC)CC.[Au+]` [Auranofin], the “percent growth inhibition of drug alone” value was 10 ± 0.89%.
`CC(C)NCC(O)c1ccc(O)c(O)c1` (single isomer, unassigned; (-)) [(-)-Isoproterenol hydrochloride] was tested, and the “percent growth inhibition of drug alone” value was 0.335 ± 1.6%.
`CO[C@H]1/C=C/O[C@@]2(C)Oc3c(C)c(O)c4c(O)c(c(/C=N/N5CCN(C6CCCC6)CC5)c(O)c4c3C2=O)NC(=O)/C(C)=C\C=C\[C@H](C)[C@H](O)[C@@H](C)[C@@H](O)[C@@H](C)[C@H](OC(C)=O)[C@@H]1C` [Rifapentine] was tested, and the “percent growth inhibition of drug alone” value was 2.17 ± 1.7%.
With `CN(C)CCOC(c1ccc(Cl)cc1)c1ccccn1` (stereo not given) [Carbinoxamine maleate salt] the “percent growth inhibition of drug alone” value was -6.88 ± 0.94%.
For `CO[C@H]1/C=C/O[C@@]2(C)Oc3c(C)c(O)c4c(c3C2=O)C2=NC3(CCN(CC(C)C)CC3)NC2=C(NC(=O)/C(C)=C\C=C\[C@H](C)[C@H](O)[C@@H](C)[C@@H](O)[C@@H](C)[C@H](OC(C)=O)[C@@H]1C)C4=O` [Rifabutin], the “percent growth inhibition of drug alone” value was 8.64 ± 2.6%.
`CCN1CCC[C@H]1CNC(=O)c1c(O)c(Cl)cc(Cl)c1OC` [Raclopride] was tested, and the “percent growth inhibition of drug alone” value was -0.791 ± 2.4%.
`NC[C@@H]1O[C@H](O[C@H]2[C@@H](O)[C@H](O[C@@H]3[C@@H](O)[C@H](N)C[C@H](N)[C@H]3O[C@H]3O[C@H](CO)[C@@H](O)[C@H](O)[C@H]3N)O[C@@H]2CO)[C@H](N)[C@@H](O)[C@@H]1O` [Paromomycin sulfate] was tested, and the “percent growth inhibition of drug alone” value was -0.033 ± 0.073%.
`CC[C@H]1OC(=O)[C@H](C)[C@@H](O[C@H]2C[C@@](C)(OC)[C@@H](O)[C@H](C)O2)[C@H](C)[C@@H](O[C@@H]2O[C@H](C)C[C@H](N(C)C)[C@H]2O)[C@](C)(OC)C[C@@H](C)C(=O)[C@H](C)[C@@H](O)[C@]1(C)O` [Clarithromycin] was tested, and the “percent growth inhibition of drug alone” value was 0.744 ± 2.4%.
In the case of `CCC[C@@H]1C[C@@H](C(=O)N[C@@H]([C@H]2O[C@H](SC)[C@H](O)[C@@H](O)[C@H]2O)[C@H](C)Cl)N(C)C1` [Clindamycin hydrochloride], the “percent growth inhibition of drug alone” value is reported as 12 ± 1.4%.
In the case of `CO[C@H]1/C=C/O[C@@]2(C)Oc3c(C)c(O)c4c(O)c(c5c(nc6cc(C)ccn65)c4c3C2=O)NC(=O)/C(C)=C\C=C\[C@H](C)[C@H](O)[C@@H](C)[C@@H](O)[C@@H](C)[C@H](OC(C)=O)[C@@H]1C` [Rifaximin], the “percent growth inhibition of drug alone” value is reported as 18.5 ± 1.3%.
With `O=c1[nH]c(=O)n([C@H]2C[C@H](O)[C@@H](CO)O2)cc1F` [Floxuridine] the “percent growth inhibition of drug alone” value was 34.2 ± 2.8%.
With `CCn1cc(C(=O)O)c(=O)c2cc(F)c(N3CCN(C)CC3)cc21` [Pefloxacine] the “percent growth inhibition of drug alone” value was 12.5 ± 1.1%.
With `CN[C@@H]1[C@@H](O[C@H]2O[C@H](CO)[C@@H](N)[C@H](O)[C@H]2O)OC2C[C@@H](N)[C@@H](O[C@H]3[C@H](O)[C@@H](O)[C@H](N)C[C@@H]3N)OC2[C@@H]1O` (stereo not given in full) [Apramycin] the “percent growth inhibition of drug alone” value was 4.95 ± 5.6%.
With `O=C1OCCN1/N=C/c1ccc([N+](=O)[O-])o1` [Furazolidone] the “percent growth inhibition of drug alone” value was 18.3 ± 1.2%.
`Clc1ccc(CCC(Cn2ccnc2)Sc2c(Cl)cccc2Cl)cc1` (stereo not given) [Butoconazole nitrate] was tested, and the “percent growth inhibition of drug alone” value was -1.2 ± 2.2%.
In the case of `CCCCCCCCCCCCCCCC[N+](C)(C)CCN(Cc1ccc(OC)cc1)c1ncccn1` [Thonzonium bromide], the “percent growth inhibition of drug alone” value is reported as -1.94 ± 3.1%.
`OCCOCCN1CCN(C2=Nc3ccccc3Sc3ccccc32)CC1` [Quetiapine hemifumarate] was tested, and the “percent growth inhibition of drug alone” value was -3.12 ± 4%.
With `O=C(O)c1cn(-c2ccc(F)cc2)c2cc(N3CCNCC3)c(F)cc2c1=O` [Sarafloxacin] the “percent growth inhibition of drug alone” value was 56.9 ± 1.9%.
With `CN(C)c1ccc(O)c2c1C[C@H]1C[C@H]3[C@H](N(C)C)C(O)=C(C(N)=O)C(=O)[C@@]3(O)C(O)=C1C2=O` [Minocycline hydrochloride] the “percent growth inhibition of drug alone” value was 10.9 ± 1.6%.

Same assay, conditions: antibiotic (0.125x MIC): none (0.1% DMSO); 20 µM
In the case of `CC[C@H]1OC(=O)[C@H](C)[C@@H](O[C@H]2C[C@@](C)(OC)[C@@H](O)[C@H](C)O2)[C@H](C)[C@@H](O[C@@H]2O[C@H](C)C[C@H](N(C)C)[C@H]2O)[C@](C)(O)C[C@@H](C)CN(C)[C@H](C)[C@@H](O)[C@]1(C)O` [Azithromycin], the “percent growth inhibition of drug alone” value is reported as 21.1 ± 1%.
In the case of `CC(=O)OC[C@H]1O[C@@H]([S-])[C@H](OC(C)=O)[C@@H](OC(C)=O)[C@@H]1OC(C)=O.CCP(CC)CC.[Au+]` [Auranofin], the “percent growth inhibition of drug alone” value is reported as 50.22 ± 0.3%.
For `CC(C)NCC(O)c1ccc(O)c(O)c1` (single isomer, unassigned; (-)) [(-)-Isoproterenol hydrochloride], the “percent growth inhibition of drug alone” value was 1.39 ± 1.6%.
`CO[C@H]1/C=C/O[C@@]2(C)Oc3c(C)c(O)c4c(O)c(c(/C=N/N5CCN(C6CCCC6)CC5)c(O)c4c3C2=O)NC(=O)/C(C)=C\C=C\[C@H](C)[C@H](O)[C@@H](C)[C@@H](O)[C@@H](C)[C@H](OC(C)=O)[C@@H]1C` [Rifapentine] was tested, and the “percent growth inhibition of drug alone” value was 34.82 ± 0.22%.
In the case of `CN(C)CCOC(c1ccc(Cl)cc1)c1ccccn1` (stereo not given) [Carbinoxamine maleate salt], the “percent growth inhibition of drug alone” value is reported as -3.08 ± 0.79%.
For `CO[C@H]1/C=C/O[C@@]2(C)Oc3c(C)c(O)c4c(c3C2=O)C2=NC3(CCN(CC(C)C)CC3)NC2=C(NC(=O)/C(C)=C\C=C\[C@H](C)[C@H](O)[C@@H](C)[C@@H](O)[C@@H](C)[C@H](OC(C)=O)[C@@H]1C)C4=O` [Rifabutin], the “percent growth inhibition of drug alone” value was 73.8 ± 3.7%.
For `CCN1CCC[C@H]1CNC(=O)c1c(O)c(Cl)cc(Cl)c1OC` [Raclopride], the “percent growth inhibition of drug alone” value was 0.378 ± 5.2%.
With `NC[C@@H]1O[C@H](O[C@H]2[C@@H](O)[C@H](O[C@@H]3[C@@H](O)[C@H](N)C[C@H](N)[C@H]3O[C@H]3O[C@H](CO)[C@@H](O)[C@H](O)[C@H]3N)O[C@@H]2CO)[C@H](N)[C@@H](O)[C@@H]1O` [Paromomycin sulfate] the “percent growth inhibition of drug alone” value was 41.3 ± 0.58%.
With `CC[C@H]1OC(=O)[C@H](C)[C@@H](O[C@H]2C[C@@](C)(OC)[C@@H](O)[C@H](C)O2)[C@H](C)[C@@H](O[C@@H]2O[C@H](C)C[C@H](N(C)C)[C@H]2O)[C@](C)(OC)C[C@@H](C)C(=O)[C@H](C)[C@@H](O)[C@]1(C)O` [Clarithromycin] the “percent growth inhibition of drug alone” value was 3.19 ± 2.3%.
With `CCC[C@@H]1C[C@@H](C(=O)N[C@@H]([C@H]2O[C@H](SC)[C@H](O)[C@@H](O)[C@H]2O)[C@H](C)Cl)N(C)C1` [Clindamycin hydrochloride] the “percent growth inhibition of drug alone” value was 28.5 ± 0.74%.
`CO[C@H]1/C=C/O[C@@]2(C)Oc3c(C)c(O)c4c(O)c(c5c(nc6cc(C)ccn65)c4c3C2=O)NC(=O)/C(C)=C\C=C\[C@H](C)[C@H](O)[C@@H](C)[C@@H](O)[C@@H](C)[C@H](OC(C)=O)[C@@H]1C` [Rifaximin] was tested, and the “percent growth inhibition of drug alone” value was 71.9 ± 2.4%.
`O=c1[nH]c(=O)n([C@H]2C[C@H](O)[C@@H](CO)O2)cc1F` [Floxuridine] was tested, and the “percent growth inhibition of drug alone” value was 92.8 ± 5.4%.
`CCn1cc(C(=O)O)c(=O)c2cc(F)c(N3CCN(C)CC3)cc21` [Pefloxacine] was tested, and the “percent growth inhibition of drug alone” value was 51.2 ± 3.2%.
`CN[C@@H]1[C@@H](O[C@H]2O[C@H](CO)[C@@H](N)[C@H](O)[C@H]2O)OC2C[C@@H](N)[C@@H](O[C@H]3[C@H](O)[C@@H](O)[C@H](N)C[C@@H]3N)OC2[C@@H]1O` (stereo not given in full) [Apramycin] was tested, and the “percent growth inhibition of drug alone” value was 52.9 ± 1.4%.
For `O=C1OCCN1/N=C/c1ccc([N+](=O)[O-])o1` [Furazolidone], the “percent growth inhibition of drug alone” value was 39.8 ± 1.6%.
`Clc1ccc(CCC(Cn2ccnc2)Sc2c(Cl)cccc2Cl)cc1` (stereo not given) [Butoconazole nitrate] was tested, and the “percent growth inhibition of drug alone” value was 2.34 ± 3.2%.
With `CCCCCCCCCCCCCCCC[N+](C)(C)CCN(Cc1ccc(OC)cc1)c1ncccn1` [Thonzonium bromide] the “percent growth inhibition of drug alone” value was 2.72 ± 1.4%.
`OCCOCCN1CCN(C2=Nc3ccccc3Sc3ccccc32)CC1` [Quetiapine hemifumarate] was tested, and the “percent growth inhibition of drug alone” value was -3.25 ± 2.9%.
With `O=C(O)c1cn(-c2ccc(F)cc2)c2cc(N3CCNCC3)c(F)cc2c1=O` [Sarafloxacin] the “percent growth inhibition of drug alone” value was 98.9 ± 1.1%.
With `CN(C)c1ccc(O)c2c1C[C@H]1C[C@H]3[C@H](N(C)C)C(O)=C(C(N)=O)C(=O)[C@@]3(O)C(O)=C1C2=O` [Minocycline hydrochloride] the “percent growth inhibition of drug alone” value was 52.8 ± 2.3%.

From the supplement of paper PMC6658780
